# According to the supplement of paper PMC4466140:
# Target: AgAbp1
# Test: SPOT peptide array binding signal intensity (averaged, normalized) (arbitrary units (background-subtracted, floor 0; scale differs between SH3 domains)); higher = stronger binding of the SH3 domain to the peptide
# Procedure, shortened: (§1)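 GST-fused SH3 domains, from four yeast species, were produced in E. coli BL21(DE3) and captured on glutathione Sepharose. Membranes of cellulose carrying synthetic 15-mer peptides, in which cysteines had been replaced by serines, were exposed to each domain at 10 μg/ml overnight at 4°C in TBS-based blocking buffer. After anti-GST antibody, an HRP anti-mouse secondary and luminol, spots were imaged and quantified using Genespotter. Binding signal is normalized and background-subtracted spot intensity, averaged over replicates, in arbitrary units that differ between domains.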
row,Binder,SPOT peptide array binding signal intensity
1,LPPPPPPPPPPPLPQ,11

# Target: AgBbc1
# Test: as above
# Procedure, shortened: as §1
row,Binder,SPOT peptide array binding signal intensity
1,LPPPPPPPPPPPLPQ,1.25

# Target: AgBem1-D1
# Test: as above
# Procedure, shortened: as §1
row,Binder,SPOT peptide array binding signal intensity
1,LPPPPPPPPPPPLPQ,≤ 0

# Target: AgBzz1-D1
# Test: as above
# Procedure, shortened: as §1
row,Binder,SPOT peptide array binding signal intensity
1,LPPPPPPPPPPPLPQ,42.5

# Target: AgBzz1-D2
# Test: as above
# Procedure, shortened: as §1
row,Binder,SPOT peptide array binding signal intensity
1,LPPPPPPPPPPPLPQ,1

# Target: AgCyk3
# Test: as above
# Procedure, shortened: as §1
row,Binder,SPOT peptide array binding signal intensity
1,LPPPPPPPPPPPLPQ,1

# Target: AgFus1
# Test: as above
# Procedure, shortened: as §1
row,Binder,SPOT peptide array binding signal intensity
1,LPPPPPPPPPPPLPQ,3

# Target: AgHof1
# Test: as above
# Procedure, shortened: as §1
row,Binder,SPOT peptide array binding signal intensity
1,LPPPPPPPPPPPLPQ,128

# Target: AgHse1
# Test: as above
# Procedure, shortened: as §1
row,Binder,SPOT peptide array binding signal intensity
1,LPPPPPPPPPPPLPQ,21

# Target: AgLsb1
# Test: as above
# Procedure, shortened: as §1
row,Binder,SPOT peptide array binding signal intensity
1,LPPPPPPPPPPPLPQ,1.5

# Target: AgLsb4
# Test: as above
# Procedure, shortened: as §1
row,Binder,SPOT peptide array binding signal intensity
1,LPPPPPPPPPPPLPQ,≤ 0

# Target: AgMyo5
# Test: as above
# Procedure, shortened: as §1
row,Binder,SPOT peptide array binding signal intensity
1,LPPPPPPPPPPPLPQ,640

# Target: AgNbp2
# Test: as above
# Procedure, shortened: as §1
row,Binder,SPOT peptide array binding signal intensity
1,LPPPPPPPPPPPLPQ,28.5

# Target: AgRvs167
# Test: as above
# Procedure, shortened: as §1
row,Binder,SPOT peptide array binding signal intensity
1,LPPPPPPPPPPPLPQ,≤ 0

# Target: AgSho1
# Test: as above
# Procedure, shortened: as §1
row,Binder,SPOT peptide array binding signal intensity
1,LPPPPPPPPPPPLPQ,≤ 0

# Target: AgSla1-D1-D2
# Test: as above
# Procedure, shortened: as §1
row,Binder,SPOT peptide array binding signal intensity
1,LPPPPPPPPPPPLPQ,4.5

# Target: AgSla1-D3
# Test: as above
# Procedure, shortened: as §1
row,Binder,SPOT peptide array binding signal intensity
1,LPPPPPPPPPPPLPQ,≤ 0

# Target: CaAbp1-D1
# Test: as above
# Procedure, shortened: as §1
row,Binder,SPOT peptide array binding signal intensity
1,LPPPPPPPPPPPLPQ,9

# Target: CaAbp1-D2
# Test: as above
# Procedure, shortened: as §1
row,Binder,SPOT peptide array binding signal intensity
1,LPPPPPPPPPPPLPQ,≤ 0

# Target: CaBbc1
# Test: as above
# Procedure, shortened: as §1
row,Binder,SPOT peptide array binding signal intensity
1,LPPPPPPPPPPPLPQ,≤ 0

# Target: CaBem1-D1
# Test: as above
# Procedure, shortened: as §1
row,Binder,SPOT peptide array binding signal intensity
1,LPPPPPPPPPPPLPQ,3

# Target: CaBzz1-D1
# Test: as above
# Procedure, shortened: as §1
row,Binder,SPOT peptide array binding signal intensity
1,LPPPPPPPPPPPLPQ,1990

# Target: CaBzz1-D2
# Test: as above
# Procedure, shortened: as §1
row,Binder,SPOT peptide array binding signal intensity
1,LPPPPPPPPPPPLPQ,495

# Target: CaCyk3
# Test: as above
# Procedure, shortened: as §1
row,Binder,SPOT peptide array binding signal intensity
1,LPPPPPPPPPPPLPQ,≤ 0

# Target: CaFus1
# Test: as above
# Procedure, shortened: as §1
row,Binder,SPOT peptide array binding signal intensity
1,LPPPPPPPPPPPLPQ,≤ 0

# Target: CaHof1
# Test: as above
# Procedure, shortened: as §1
row,Binder,SPOT peptide array binding signal intensity
1,LPPPPPPPPPPPLPQ,≤ 0

# Target: CaHse1
# Test: as above
# Procedure, shortened: as §1
row,Binder,SPOT peptide array binding signal intensity
1,LPPPPPPPPPPPLPQ,5.75

# Target: CaLsb1
# Test: as above
# Procedure, shortened: as §1
row,Binder,SPOT peptide array binding signal intensity
1,LPPPPPPPPPPPLPQ,≤ 0

# Target: CaLsb4
# Test: as above
# Procedure, shortened: as §1
row,Binder,SPOT peptide array binding signal intensity
1,LPPPPPPPPPPPLPQ,≤ 0

# Target: CaMyo5
# Test: as above
# Procedure, shortened: as §1
row,Binder,SPOT peptide array binding signal intensity
1,LPPPPPPPPPPPLPQ,182

# Target: CaNbp2
# Test: as above
# Procedure, shortened: as §1
row,Binder,SPOT peptide array binding signal intensity
1,LPPPPPPPPPPPLPQ,10

# Target: CaRvs167
# Test: as above
# Procedure, shortened: as §1
row,Binder,SPOT peptide array binding signal intensity
1,LPPPPPPPPPPPLPQ,≤ 0

# Target: CaRvs167-3
# Test: as above
# Procedure, shortened: as §1
row,Binder,SPOT peptide array binding signal intensity
1,LPPPPPPPPPPPLPQ,0.5

# Target: CaSho1
# Test: as above
# Procedure, shortened: as §1
row,Binder,SPOT peptide array binding signal intensity
1,LPPPPPPPPPPPLPQ,4.5

# Target: CaSla1-D1-D2
# Test: as above
# Procedure, shortened: as §1
row,Binder,SPOT peptide array binding signal intensity
1,LPPPPPPPPPPPLPQ,5.5

# Target: CaSla1-D3
# Test: as above
# Procedure, shortened: as §1
row,Binder,SPOT peptide array binding signal intensity
1,LPPPPPPPPPPPLPQ,0.5

# Target: ScAbp1
# Test: as above
# Procedure, shortened: as §1
row,Binder,SPOT peptide array binding signal intensity
1,LPPPPPPPPPPPLPQ,2.5

# Target: ScBbc1
# Test: as above
# Procedure, shortened: as §1
row,Binder,SPOT peptide array binding signal intensity
1,LPPPPPPPPPPPLPQ,2.5

# Target: ScBem1-D1
# Test: as above
# Procedure, shortened: as §1
row,Binder,SPOT peptide array binding signal intensity
1,LPPPPPPPPPPPLPQ,≤ 0

# Target: ScBzz1-D1
# Test: as above
# Procedure, shortened: as §1
row,Binder,SPOT peptide array binding signal intensity
1,LPPPPPPPPPPPLPQ,16

# Target: ScBzz1-D2
# Test: as above
# Procedure, shortened: as §1
row,Binder,SPOT peptide array binding signal intensity
1,LPPPPPPPPPPPLPQ,2

# Target: ScCyk3
# Test: as above
# Procedure, shortened: as §1
row,Binder,SPOT peptide array binding signal intensity
1,LPPPPPPPPPPPLPQ,0.5

# Target: ScFus1
# Test: as above
# Procedure, shortened: as §1
row,Binder,SPOT peptide array binding signal intensity
1,LPPPPPPPPPPPLPQ,≤ 0

# Target: ScHof1
# Test: as above
# Procedure, shortened: as §1
row,Binder,SPOT peptide array binding signal intensity
1,LPPPPPPPPPPPLPQ,9.25

# Target: ScHse1
# Test: as above
# Procedure, shortened: as §1
row,Binder,SPOT peptide array binding signal intensity
1,LPPPPPPPPPPPLPQ,23

# Target: ScLsb1
# Test: as above
# Procedure, shortened: as §1
row,Binder,SPOT peptide array binding signal intensity
1,LPPPPPPPPPPPLPQ,0.5

# Target: ScLsb2
# Test: as above
# Procedure, shortened: as §1
row,Binder,SPOT peptide array binding signal intensity
1,LPPPPPPPPPPPLPQ,≤ 0

# Target: ScLsb3
# Test: as above
# Procedure, shortened: as §1
row,Binder,SPOT peptide array binding signal intensity
1,LPPPPPPPPPPPLPQ,54

# Target: ScLsb4
# Test: as above
# Procedure, shortened: as §1
row,Binder,SPOT peptide array binding signal intensity
1,LPPPPPPPPPPPLPQ,1.5

# Target: ScMyo3
# Test: as above
# Procedure, shortened: as §1
row,Binder,SPOT peptide array binding signal intensity
1,LPPPPPPPPPPPLPQ,1930

# Target: ScMyo5
# Test: as above
# Procedure, shortened: as §1
row,Binder,SPOT peptide array binding signal intensity
1,LPPPPPPPPPPPLPQ,933

# Target: ScNbp2
# Test: as above
# Procedure, shortened: as §1
row,Binder,SPOT peptide array binding signal intensity
1,LPPPPPPPPPPPLPQ,16

# Target: ScPex13
# Test: as above
# Procedure, shortened: as §1
row,Binder,SPOT peptide array binding signal intensity
1,LPPPPPPPPPPPLPQ,41.8

# Target: ScRvs167
# Test: as above
# Procedure, shortened: as §1
row,Binder,SPOT peptide array binding signal intensity
1,LPPPPPPPPPPPLPQ,≤ 0

# Target: ScSho1
# Test: as above
# Procedure, shortened: as §1
row,Binder,SPOT peptide array binding signal intensity
1,LPPPPPPPPPPPLPQ,≤ 0

# Target: ScSla1-D1-D2
# Test: as above
# Procedure, shortened: as §1
row,Binder,SPOT peptide array binding signal intensity
1,LPPPPPPPPPPPLPQ,16.5

# Target: ScSla1-D3
# Test: as above
# Procedure, shortened: as §1
row,Binder,SPOT peptide array binding signal intensity
1,LPPPPPPPPPPPLPQ,≤ 0

# Target: SpAbp1-D1
# Test: as above
# Procedure, shortened: as §1
row,Binder,SPOT peptide array binding signal intensity
1,LPPPPPPPPPPPLPQ,3

# Target: SpBbc1
# Test: as above
# Procedure, shortened: as §1
row,Binder,SPOT peptide array binding signal intensity
1,LPPPPPPPPPPPLPQ,0.5

# Target: SpBzz1-D1
# Test: as above
# Procedure, shortened: as §1
row,Binder,SPOT peptide array binding signal intensity
1,LPPPPPPPPPPPLPQ,4870

# Target: SpBzz1-D2
# Test: as above
# Procedure, shortened: as §1
row,Binder,SPOT peptide array binding signal intensity
1,LPPPPPPPPPPPLPQ,7.5

# Target: SpCyk3
# Test: as above
# Procedure, shortened: as §1
row,Binder,SPOT peptide array binding signal intensity
1,LPPPPPPPPPPPLPQ,≤ 0

# Target: SpHof1
# Test: as above
# Procedure, shortened: as §1
row,Binder,SPOT peptide array binding signal intensity
1,LPPPPPPPPPPPLPQ,≤ 0

# Target: SpHof1-2
# Test: as above
# Procedure, shortened: as §1
row,Binder,SPOT peptide array binding signal intensity
1,LPPPPPPPPPPPLPQ,≤ 0

# Target: SpHof1-3
# Test: as above
# Procedure, shortened: as §1
row,Binder,SPOT peptide array binding signal intensity
1,LPPPPPPPPPPPLPQ,0.5

# Target: SpHse1
# Test: as above
# Procedure, shortened: as §1
row,Binder,SPOT peptide array binding signal intensity
1,LPPPPPPPPPPPLPQ,2.25

# Target: SpLsb1
# Test: as above
# Procedure, shortened: as §1
row,Binder,SPOT peptide array binding signal intensity
1,LPPPPPPPPPPPLPQ,≤ 0

# Target: SpLsb4
# Test: as above
# Procedure, shortened: as §1
row,Binder,SPOT peptide array binding signal intensity
1,LPPPPPPPPPPPLPQ,≤ 0

# Target: SpMyo1
# Test: as above
# Procedure, shortened: as §1
row,Binder,SPOT peptide array binding signal intensity
1,LPPPPPPPPPPPLPQ,1520

# Target: SpNbp2
# Test: as above
# Procedure, shortened: as §1
row,Binder,SPOT peptide array binding signal intensity
1,LPPPPPPPPPPPLPQ,2

# Target: SpPex13
# Test: as above
# Procedure, shortened: as §1
row,Binder,SPOT peptide array binding signal intensity
1,LPPPPPPPPPPPLPQ,≤ 0

# Target: SpRvs167
# Test: as above
# Procedure, shortened: as §1
row,Binder,SPOT peptide array binding signal intensity
1,LPPPPPPPPPPPLPQ,5.33

# Target: SpSla1-D1-D2
# Test: as above
# Procedure, shortened: as §1
row,Binder,SPOT peptide array binding signal intensity
1,LPPPPPPPPPPPLPQ,3

# Target: SpSla1-D3
# Test: as above
# Procedure, shortened: as §1
row,Binder,SPOT peptide array binding signal intensity
1,LPPPPPPPPPPPLPQ,≤ 0
